Data published in PubChem BioAssay (EPA / NIEHS).
Where “and” joins values, the source holds several entries; their conditions need not be identical. Identical values can stand only once. Calls of active or inactive are those of the source. Rule for the calls: active = hit-call score of the fitted dose curve at least 0.9, where 1 is the maximum; inactive = score below 0.9.

read-out: Vascular cell adhesion molecule 1 (VCAM1), VCAM1 (gene 7412); assay: BSK_hDFCGF_VCAM1: BioMAP Diversity Plus: hDFCGF Assay for Vascular cell adhesion molecule 1 (VCAM1) Biomarker Activity (AID 2283065); conditions: primary human foreskin fibroblasts; actives raise or lower the signal;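 for AC50: VCAM-1 protein level quantified by ELISA after 24 h chemical exposure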
Method in brief: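 ELISA readout of VCAM-1 on human dermal fibroblast primary cultures, 24 h after chemical exposure. Gain or loss of signal fitted in both directions against DMSO baseline.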

| Structure (SMILES) | AC50 | outcome |
| --- | --- | --- |
| COc1ccc(C(c2ccc(OC)cc2)C(Cl)(Cl)Cl)cc1 | 20 µM (active) |  |
| CCNc1nc(Cl)nc(NCC)n1 |  | inactive |
| CCOc1cc(Oc2ccc(C(F)(F)F)cc2Cl)ccc1[N+](=O)[O-] |  | inactive |
| CO/C=C(/C(=O)OC)c1ccccc1Oc1cc(Oc2ccccc2C#N)ncn1 |  | inactive |
| C=CCC1=C(C)[C@@H](OC(=O)[C@@H]2[C@@H](C=C(C)C)C2(C)C)CC1=O | 29.6 µM (active) |  |

read-out: Intercellular Adhesion Molecule 1 (ICAM1), ICAM1 (gene 3383); assay: BSK_KF3CT_ICAM1: BioMAP Diversity Plus: KF3CT Assay for Intercellular Adhesion Molecule 1 (ICAM1) Biomarker Activity (AID 2283067); conditions: primary human keratinocytes with fibroblasts; actives raise or lower the signal
Method in brief: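 Cell-surface ICAM-1 was measured by ELISA 24 h after dosing primary human skin keratinocytes co-cultured with fibroblasts. Parallel SRB staining tracked overt cytotoxicity. Gain or loss of signal was fitted relative to DMSO.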

| Structure (SMILES) | outcome | AC50 |
| --- | --- | --- |
| O=C(Nc1ccccc1)Nc1ccnc(Cl)c1 | inactive |  |
| CCCCC(CC)COC(=O)c1ccccc1C(=O)OCC(CC)CCCC (configuration not stated) | inactive |  |
| O=C(O)COc1nc(Cl)c(Cl)cc1Cl | inactive |  |
| Cc1ccc(-c2c(Cl)nc(C#N)n2S(=O)(=O)N(C)C)cc1 | inactive |  |
| Fc1ccc(Oc2ccnc3cc(Cl)cc(Cl)c23)cc1 | inactive |  |
| CN(C)C(=S)SSC(=S)N(C)C |  | 6.42 µM (active) |
| C=CC1(C)OC(=O)N(c2cc(Cl)cc(Cl)c2)C1=O (configuration not stated) | inactive |  |
| COc1nc(NC(C)C)nc(NC(C)C)n1 | inactive |  |
| OC(c1ccc(Cl)cc1)(c1cncnc1)c1ccccc1Cl (configuration not stated) | inactive |  |
| CC(C)Oc1cc(-n2nc(C(C)(C)C)oc2=O)c(Cl)cc1Cl | inactive |  |
| CC1COC(Cn2cncn2)(c2ccc(Oc3ccc(Cl)cc3)cc2Cl)O1 (configuration not stated) |  | 38.2 µM (active) |
| CCCC1COC(Cn2cncn2)(c2ccc(Cl)cc2Cl)O1 (configuration not stated) | inactive |  |
| Oc1ccccc1-c1ccccc1 | inactive |  |
| COC(=O)c1ccccc1C(=O)OC | inactive |  |
| N#Cc1cc(Br)c(O)c(Br)c1 | inactive |  |
| CCNc1nc(Cl)nc(NC(C)C)n1 | inactive |  |
| N#CC(CCc1ccc(Cl)cc1)(Cn1cncn1)c1ccccc1 (configuration not stated) | inactive |  |
| COP(=S)(OC)Oc1nc(Cl)c(Cl)cc1Cl | inactive |  |
| CNC(=S)S | inactive |  |
| CCCCNC(=O)OCC#CI |  | 35.1 µM (active) and 15.5 µM (active) |
| CS/C(C)=N/OC(=O)N(C)SN(C)C(=O)O/N=C(\C)SC |  | 11.1 µM (active) |
| CCCCNC(=O)n1c(NC(=O)OC)nc2ccccc21 | inactive |  |
| COc1ccc(C(c2ccc(OC)cc2)C(Cl)(Cl)Cl)cc1 | inactive |  |
| CCNc1nc(Cl)nc(NCC)n1 | inactive |  |
| CCOc1cc(Oc2ccc(C(F)(F)F)cc2Cl)ccc1[N+](=O)[O-] | inactive |  |
| CO/C=C(/C(=O)OC)c1ccccc1Oc1cc(Oc2ccccc2C#N)ncn1 | inactive |  |
| C=CCC1=C(C)[C@@H](OC(=O)[C@@H]2[C@@H](C=C(C)C)C2(C)C)CC1=O | inactive |  |
